Results published in PubChem BioAssay (NCI).
“And” between values parts separate entries of the source, which are not always exact repeats. Equal entries are not always repeated. About 83,000 compounds went through this panel and 20% of them were active in at least one assay; those are over-represented in the sample as a whole.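 48-hour exposure, single concentration, 96-well plates; percent growth endpoint where 0 means no net growth. Active: below 10.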 The source made the active and inactive calls.

Key:
Assay in all cases: NCI-60 one-dose screen, 48 h (100 = growth as untreated, 0 = no growth, -100 = all killed)
Conditions in all cases: 10 µM unless noted
T-47D breast = tested on: T-47D breast
BT-549 breast = tested on: BT-549 breast
MDA-MB-435 melanoma = tested on: MDA-MB-435 melanoma
SW-620 colon = tested on: SW-620 colon
MCF7 breast = tested on: MCF7 breast
HCT-116 colon = tested on: HCT-116 colon
HCC-2998 colon = tested on: HCC-2998 colon
KM12 colon = tested on: KM12 colon

| Structure (SMILES) | growth (T-47D breast) | growth (BT-549 breast) | growth (MDA-MB-435 melanoma) | growth (SW-620 colon) | growth (MCF7 breast) | growth (HCT-116 colon) | growth (HCC-2998 colon) | growth (KM12 colon) |
| --- | --- | --- | --- | --- | --- | --- | --- | --- |
| CC(C)(C)c1cc(NC(=O)Nc2ccc(-c3cn4c(n3)sc3cc(OCCN5CCOCC5)ccc34)cc2)no1 | -33% (active) and -23.2% (active) | 4.32% (active) and 9.08% (active) | 65.1% (inactive) and 31.5% (inactive) | 49.9% (inactive) and 21.1% (inactive) | 9.99% (active) and 22.3% (inactive) | 8.69% (active) and 14.3% (inactive) | 39.1% (inactive) and 56.4% (inactive) | 13.7% (inactive) and 9.16% (active) |
| COc1cc(-c2nc(SCCC(C)C)nc(Nc3ccc(F)cc3)c2C#N)cc(OC)c1OC | 65.7% (inactive) | 74.9% (inactive) | 79.4% (inactive) | 80.1% (inactive) | 87% (inactive) | 22% (inactive) | 102% (inactive) | 78.6% (inactive) |
| C=C1C(=O)O[C@@H]2[C@H]3[C@H](COC(C)=O)[C@@H](OC(C)=O)C[C@H]3C(=C)[C@@H](O)C[C@@H]12 | 90.5% (inactive) | 94.2% (inactive) | 101% (inactive) | 84.4% (inactive) | 76.8% (inactive) | 75.7% (inactive) | 109% (inactive) | 99.8% (inactive) |
| CCCCCCCCCCCCCCCCCCOc1cccc(CC(=O)OCC[N+](CC)(CC)CC)c1 | 52.7% (inactive) | 86.9% (inactive) | 82.1% (inactive) | 78.6% (inactive) | 32.7% (inactive) | 51.7% (inactive) | 56.1% (inactive) | 83.3% (inactive) |
| Nc1ccc(-c2nc3ccc4[nH]ncc4c3c3c2CCCC3)cc1F | 14.6% (inactive) | 10% (inactive) | 14.2% (inactive) | 18.7% (inactive) | 29.2% (inactive) | 11.1% (inactive) | 44.3% (inactive) | 12.3% (inactive) |
| Brc1ccc(/C=C(/C2=NCCN2)n2ccc3ccccc32)cc1 | 53.1% (inactive) | 80.3% (inactive) | 58.2% (inactive) | 71.8% (inactive) | 30.2% (inactive) | 52.9% (inactive) | 48.5% (inactive) | 80.4% (inactive) |
| Fc1ccccc1-c1cnn2cc(-c3ccccc3)cnc12 | 98.1% (inactive) | 98.7% (inactive) | 75.6% (inactive) | 92.2% (inactive) | 68.1% (inactive) | 91.3% (inactive) | 92.8% (inactive) | 59.3% (inactive) |
| Nc1ccc(-c2ccc(N)c(Br)c2)cc1Br | 40.9% (inactive) | 34% (inactive) | 1.83% (active) | 47% (inactive) | 17.9% (inactive) | 23.6% (inactive) | 64.6% (inactive) | 37.3% (inactive) |
| CCCn1nc(C(=O)N2CCCCC2)c2c1CCC(N1CCC(c3ccncc3)CC1)C2 (stereo not drawn) | 99.5% (inactive) | 79.5% (inactive) | 102% (inactive) | 104% (inactive) | 99.6% (inactive) | 99.4% (inactive) | 109% (inactive) | 103% (inactive) |
| COc1nc(=O)n(C2C=CC(=O)O2)cc1F (stereo not drawn) | 41.7% (inactive) | 81.2% (inactive) | 79% (inactive) | 46.3% (inactive) | 31.9% (inactive) | 34.3% (inactive) | 133% (inactive) | 103% (inactive) |
| Cc1ccc(-c2nc3nc(-c4ccccc4)nc(N4CCCNCC4)c3o2)cc1 | -45% (active) | 18% (inactive) | -83.1% (active) | -57.5% (active) | -78.4% (active) | -71.4% (active) | -74.9% (active) | -92.3% (active) |
